High-throughput results deposited in PubChem BioAssay by The Scripps Research Institute Molecular Screening Center.
Sampled rows, rich in hits. Any-hit rate of the full collection: about 3.4%.
TEAD-YAP inh – TEAD-YAP interaction inhibition, primary screen, TEAD-YAP interaction inhibitor project, luminescence, HEK-TIYL cells | TEAD-Gal4/YAP UAS-luciferase luminescence | inhibition, % at 9.12 µM | 640,000 tested, 1.4% active; in the data active = inhibition above about 32%
GPR151 ag – activators of human GPR151, primary screen, cell-based, PathHunter beta-arrestin, luminescence; G-protein coupled receptor 151 (Homo sapiens), Q8TDV0; PathHunter beta-arrestin GPR151 cells; activation, % at 11.2 µM; 650,000 tested, 1% active; AID 1508602, 2020; in the data active = activation above about 4.9%
FBW7 activator – FBW7 E3 ligase activators, primary screen, biochemical, AlphaScreen, human | F-box/WD repeat-containing protein 7 (Homo sapiens), Q969H0 | AlphaScreen FBW7–phospho-cyclin E peptide binding, activator screen | normalized activity (activation), % at 26.1 µM | 650,000 tested, 0.13% active; in the data active = normalized activity above about 1.9%;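 also: purified mutant Fbw7 with reduced substrate affinity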
MITF inh – MITF inhibitors, primary screen, biochemical, AlphaScreen, human | AlphaScreen MITF homodimerization, bead proximity signal | 650,000 tested, 0.91% active | Microphthalmia-associated transcription factor (Homo sapiens), O75030 | inhibition, % at 2.6 µM; in the data active = inhibition above about 50%
Target sequence (O75030 whole entry, looked up): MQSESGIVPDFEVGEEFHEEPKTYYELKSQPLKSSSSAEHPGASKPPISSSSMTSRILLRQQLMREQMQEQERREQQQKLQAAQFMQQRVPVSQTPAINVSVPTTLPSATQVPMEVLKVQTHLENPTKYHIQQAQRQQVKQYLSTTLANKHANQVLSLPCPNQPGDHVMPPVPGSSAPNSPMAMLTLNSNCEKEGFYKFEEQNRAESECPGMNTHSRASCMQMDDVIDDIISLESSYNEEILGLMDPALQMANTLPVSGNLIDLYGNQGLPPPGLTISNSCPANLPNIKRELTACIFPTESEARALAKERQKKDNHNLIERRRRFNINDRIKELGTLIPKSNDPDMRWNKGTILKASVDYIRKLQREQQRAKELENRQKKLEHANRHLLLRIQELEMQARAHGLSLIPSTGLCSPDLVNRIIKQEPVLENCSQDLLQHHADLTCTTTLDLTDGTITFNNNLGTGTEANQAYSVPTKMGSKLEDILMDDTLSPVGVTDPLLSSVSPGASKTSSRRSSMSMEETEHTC
A number is an active result.

For Cc1ccc(N2C(=O)c3ccc(F)cc3C2=O)cc1C the results were TEAD-YAP inh inactive, GPR151 ag inactive, FBW7 activator inactive and MITF inh inactive.
`CSCC[C@H](NC(C)=O)C(=O)N1CCCC(c2[nH]ncc2Cc2ccccc2)C1` (some centres not stated) gave TEAD-YAP inh inactive, GPR151 ag inactive, FBW7 activator inactive and MITF inh inactive.
Screening N[C@H](Cc1ccc(Cl)cc1)c1nc2ncc(-c3ccncc3)cc2[nH]1 returned TEAD-YAP inh inactive, GPR151 ag inactive, FBW7 activator inactive and MITF inh inactive.
Screening CN(C)CCOc1cc(-c2cn[nH]c2)ccc1N returned TEAD-YAP inh inactive, GPR151 ag inactive, FBW7 activator inactive and MITF inh 54.0.
CCOc1ccc(S(=O)(=O)Nc2ccccc2OC)cc1 was read as TEAD-YAP inh 42, GPR151 ag inactive, FBW7 activator inactive and MITF inh inactive.
Cc1ccc(C(=O)c2sc3nc4c(cc3c2N)CCC4)c(C)c1 was read as TEAD-YAP inh inactive, GPR151 ag inactive, FBW7 activator 2.0 and MITF inh inactive.
For COC(=O)c1cc(OC)c(OC)cc1NC(=O)c1cc(C)ccc1C the results were TEAD-YAP inh inactive, GPR151 ag inactive, FBW7 activator inactive and MITF inh inactive.
For Cc1ccc(NC(=O)c2cnn3ccccc23)cc1C the results were TEAD-YAP inh 65.5, GPR151 ag inactive, FBW7 activator inactive and MITF inh inactive.
`Cc1c2c(nc3c(C(=O)O)cnn13)CCCC2` gave TEAD-YAP inh inactive, GPR151 ag inactive, FBW7 activator inactive and MITF inh inactive.
For NC(c1nc2ncc(-c3ccncc3)cc2[nH]1)c1ccc(F)cc1F (configuration not stated) the results were TEAD-YAP inh inactive, GPR151 ag inactive, FBW7 activator 3.5 and MITF inh inactive.
CC1CCCN(c2ncnc3c2cnn3-c2ccc(Cl)cc2)C1 (configuration not stated) was read as TEAD-YAP inh 94, GPR151 ag inactive, FBW7 activator inactive and MITF inh inactive.
COC(=O)C[C@@H]1CN=N[C@@]1(NC(=O)OCc1ccccc1)C(=O)OCc1ccccc1 was read as TEAD-YAP inh inactive, GPR151 ag inactive, FBW7 activator inactive and MITF inh inactive.
Screening O=C(COc1cccc(-c2nc(Nc3ccc4[nH]ncc4c3)c3ccccc3n2)c1)Nc1cccnc1 returned TEAD-YAP inh 37, GPR151 ag inactive, FBW7 activator inactive and MITF inh inactive.
`O=C1CCCN1CCCNc1nc(Nc2ccc(C(F)(F)F)cc2)nc2nc[nH]c12` gave TEAD-YAP inh inactive, GPR151 ag inactive, FBW7 activator inactive and MITF inh inactive.
Screening CN(Cc1c(C(=O)N2CCCCC2)nc2sccn12)CC1Cc2ccccc2O1 (configuration not stated) returned TEAD-YAP inh inactive, GPR151 ag inactive, FBW7 activator inactive and MITF inh inactive.
For C=CCNc1nc2c(c(=O)n(C)c(=O)n2C)n1CCCCCC the results were TEAD-YAP inh 47, GPR151 ag inactive, FBW7 activator inactive and MITF inh inactive.
CCC(COC)NC(=O)Cn1nnnc1CN1CCC(C)CC1 (configuration not stated) was read as TEAD-YAP inh inactive, GPR151 ag inactive, FBW7 activator inactive and MITF inh inactive.
`COc1cccc(CNC(=O)Nc2nc3ccc(-c4cn[nH]c4)cc3s2)c1` gave TEAD-YAP inh 96, GPR151 ag inactive, FBW7 activator inactive and MITF inh inactive.
`COc1cccc(/C=C2/SC(=N)N(c3nonc3N)C2=O)c1` gave TEAD-YAP inh inactive, GPR151 ag inactive, FBW7 activator inactive and MITF inh inactive.
Screening CCc1cc(=O)[nH]c(-n2ncc(C(=O)NCCC3=CCCCC3)c2C)n1 returned TEAD-YAP inh inactive, GPR151 ag inactive, FBW7 activator inactive and MITF inh inactive.
Screening CC(=O)c1cccc(-c2nc(NCCc3ccc(O)cc3)c3ncn(-c4ccsc4)c3n2)c1 returned TEAD-YAP inh 82, GPR151 ag inactive, FBW7 activator inactive and MITF inh inactive.
Screening CC(C)c1ccc(/C=C/C(=O)NC2CC2)cc1 returned TEAD-YAP inh inactive, GPR151 ag inactive, FBW7 activator inactive and MITF inh inactive.
Fc1cc(-c2nc(Nc3ccc(-n4cnc(-c5ccccn5)n4)cc3)ncc2F)cc(N2CCOCC2)c1 was read as TEAD-YAP inh 58, GPR151 ag inactive, FBW7 activator inactive and MITF inh inactive.
`Cc1nc2ccc(NS(=O)(=O)c3ccc(O)c(C(=O)O)c3)cc2s1` gave TEAD-YAP inh inactive, GPR151 ag inactive, FBW7 activator inactive and MITF inh inactive.
Screening CCC(C)NS(=O)(=O)c1ccc(Br)cc1 (configuration not stated) returned TEAD-YAP inh inactive, GPR151 ag inactive, FBW7 activator inactive and MITF inh inactive.
`CC(C)c1ccc(Nc2nccn3c(-c4ccoc4)cnc23)cc1` gave TEAD-YAP inh inactive, GPR151 ag inactive, FBW7 activator 2.3 and MITF inh inactive.
`CC(=O)N1CCN(Cc2ccc3c(c2)CN(Cc2ccc(Cl)cc2)CCO3)CC1` gave TEAD-YAP inh 47, GPR151 ag inactive, FBW7 activator inactive and MITF inh inactive.
`C/C(=N\NC(N)=O)c1ccc([N+](=O)[O-])cc1` gave TEAD-YAP inh inactive, GPR151 ag inactive, FBW7 activator inactive and MITF inh inactive.
Cc1ncc(CO)c(/C=N/NC(=O)c2ccc(Cl)c(Cl)c2)c1O was read as TEAD-YAP inh inactive, GPR151 ag inactive, FBW7 activator inactive and MITF inh inactive.
Screening NC(=O)COC(=O)c1cc(Cl)cc(Cl)c1N returned TEAD-YAP inh inactive, GPR151 ag inactive, FBW7 activator inactive and MITF inh inactive.
Screening O=C(Cn1nc(-c2ccc3c(c2)OCCO3)ccc1=O)NCc1ccc2c(c1)OCO2 returned TEAD-YAP inh inactive, GPR151 ag inactive, FBW7 activator inactive and MITF inh inactive.
`CCC(CC)C(=O)Nc1ccc(S(=O)(=O)N2CCC(c3nc4ccccc4[nH]3)CC2)cc1` gave TEAD-YAP inh inactive, GPR151 ag inactive, FBW7 activator inactive and MITF inh inactive.
Screening O=C(NC1CC1)c1ccc(-c2nc(NCCc3ccc(O)cc3)c3ncn(-c4ccccc4)c3n2)cc1 returned TEAD-YAP inh 56, GPR151 ag inactive, FBW7 activator inactive and MITF inh inactive.
`Cc1ccc(S(=O)(=O)N2C(=O)CCC2C(=O)Nc2ccc(Nc3ccccc3)cc2)cc1` (configuration not stated) gave TEAD-YAP inh inactive, GPR151 ag inactive, FBW7 activator inactive and MITF inh inactive.
Screening CC(=O)N1CCc2c(sc(NC(=O)c3ccc4c(c3)OCCO4)c2C#N)C1 returned TEAD-YAP inh 40, GPR151 ag inactive, FBW7 activator inactive and MITF inh inactive.
CCN(c1ccccc1)S(=O)(=O)c1ccc(OC)c(N)c1 was read as TEAD-YAP inh 52, GPR151 ag inactive, FBW7 activator inactive and MITF inh inactive.
